Test results published in PubChem BioAssay (NCATS).
Records with an inconclusive call do not appear. Active and inactive are the calls of the source. Unless noted, calls come from the whole dose curve; as a rule, active = well fitted curve in the direction sought with a large enough effect; inconclusive = small, poorly fitted or top-dose-only effect, or another doubt; inactive = no such curve, though single readings can be large; an effect the other way counts as inactive or inconclusive.

Legend:
[1] = Confirmation and Secondary Assay for Modulators of Hemoglobin Beta Chain Splicing at IVS2 654 locus (AID 910);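 note: per-well total GFP intensity by laser scanning cytometry after 2-day treatment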
Procedure, shortened: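 HeLa cells stably carrying EGFP interrupted by mutant beta-globin IVS2-654 intron (CMV-driven) were treated with compound for 2 days at 37C; corrected splicing was scored as total peak GFP intensity per well (488 nm excitation, 500-520 nm emission).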

[2] = Confirmation and Secondary Assay for Modulators of Hemoglobin Beta Chain Splicing at IVS2 705 locus (AID 930);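 note: HeLa cells stably expressing the EGFP-705 splicing reporter; GFP fluorescence per well restored by corrected splicing of the IVS2-705 intron in EGFP; series mostly up to about 46 µM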
Procedure, shortened: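 Stable HeLa line with EGFP disrupted by mutant beta-globin intron 2 (705). Overnight attachment, then 2 days of compound at 37C, 5% CO2. Signal: peak GFP intensity summed over objects 5-250 µm.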

[3] = Cell Viability - LYMP2-001 (AID 921);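 note: cells exposed to compound for 24 h at 37 °C; nearly all actives have a fitted effect of over 70% in size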; note: potency is the fitted concentration of half-maximal effect
Procedure, shortened: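 qHTS, 1536-well; lymphoblastoid cells, 24 hr compound, 37 C; ATP by CellTiter-Glo, 30 min RT; luminescence; Hill-fit AC50.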

[4] = MultiTox-Fluor Cytotoxicity Assay - LYMP1-001 - Dead Cells (AID 946); note: potency is the fitted concentration of half-maximal effect
Procedure, shortened: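 In this qHTS, 15 uM tetraoctylammonium bromide defined 100% and DMSO defined basal activity. Lymphoblastoid cells (LYMP1-001, 2500 per well) received compound for 16 hr at 37 C before a fluorogenic dead-cell substrate readout at 485/520 nm.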

[5] = MultiTox-Fluor Cytotoxicity Assay - LYMP1-001 - Live Cells (AID 947); note: potency is the fitted concentration of half-maximal effect
[6] = MultiTox-Fluor Cytotoxicity Assay - LYMP1-002 - Live Cells (AID 955);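 note: cells exposed to compound for 16 hours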; note: potency is the fitted concentration of half-maximal effect
Procedure, shortened: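 Read-out is live-cell protease activity (cell-permeant GF-AFC substrate, fluorescence Ex/Em=405/510), where a decrease indicates acute toxicity. Human lymphoblastoid cells were treated 16 hours at 37 C in a concentration series, and AC50 values came from standard Hill modelling.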

[7] = MultiTox-Fluor Cytotoxicity Assay - LYMP1-002 - Dead Cells (AID 960); note: nearly all actives have a fitted effect of over 60% in size; note: potency is the fitted concentration of half-maximal effect
Procedure, shortened: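 LYMP1-002 cells 2500/well; 5 hr 37 C pre-incubation; compound 16 hr 37 C; MultiTox-Fluor reagent 60 min RT; dead-cell fluor Ex/Em 485/520. Norm. to DMSO (0%) vs 15 uM tetraoctylammonium bromide (100%); Hill AC50.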

[8] = MultiTox-Fluor Cytotoxicity Assay - LYMP1-003 - Dead Cells (AID 961);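 note: cells exposed to compound for 16 h at 37 °C; nearly all actives have a fitted effect of over 70% in size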; note: potency is the fitted concentration of half-maximal effect
Procedure, shortened: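 Acute toxicity is scored as increased dead-cell protease activity in human lymphoblastoid LYMP1-003 cells after 16 h compound exposure in complete culture medium. Activity is normalized to DMSO basal and 15 uM tetraoctylammonium bromide as full response.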

[9] = MultiTox-Fluor Cytotoxicity Assay - LYMP1-003 - Live Cells (AID 962);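 note: cells exposed to compound for 16 hours at 37 °C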; note: potency is the fitted concentration of half-maximal effect
Procedure, shortened: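 qHTS, 1536-well; 2500 cells/well LYMP1-003; 5 hr 37 C settle; cpd 16 hr 37 C; MultiTox-Fluor reagent 60 min RT; live-cell protease fluor. 405/510; Hill-fit AC50; tetraoctylammonium bromide pos. ctrl.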

[10] = Cell Viability - LYMP1-003 - Assay at 24 hr (AID 963); note: potency is the fitted concentration of half-maximal effect
Procedure, shortened: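 Cells seeded at 2500/well, 5 hr at 37 C; compounds added; 24 hr at 37 C; CellTiter-Glo added, 30 min room temperature; luminescence read. Decrease in ATP taken as cytotoxicity, AC50 from Hill modelling.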

[11] = Cell Viability - LYMP1-003 - Assay at 40 hr (AID 964); note: nearly all actives have a fitted effect of over 60% in size; note: potency is the fitted concentration of half-maximal effect
Procedure, shortened: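 Cells were seeded at 2500 per well and incubated 5 hr at 37 C. Compounds were added across a concentration series and left 40 hr at 37 C. CellTiter-Glo was added for 30 min at room temperature before luminescence reading.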

[12] = Cell Viability - LYMP2-003 (AID 965);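 note: cells exposed to compounds for 24 h before reading; nearly all actives have a fitted effect of over 50% in size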; note: potency is the fitted concentration of half-maximal effect
Procedure, shortened: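 Acute cytotoxicity is scored as a concentration-dependent drop in intracellular ATP, measured by luciferase luminescence in human lymphoblastoid cells treated for 24 hours at 37 C. AC50 values derive from Hill-equation modelling.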

[13] = target: Cytochrome P450 2C19 (Homo sapiens) (UniProt P33261); test: qHTS Assay for Inhibitors and Substrates of Cytochrome P450 2C19 (AID 899); note: nearly all actives have a fitted effect of over 60% in size
Sequence of Cytochrome P450 2C19 (Homo sapiens) (P33261 whole entry, looked up): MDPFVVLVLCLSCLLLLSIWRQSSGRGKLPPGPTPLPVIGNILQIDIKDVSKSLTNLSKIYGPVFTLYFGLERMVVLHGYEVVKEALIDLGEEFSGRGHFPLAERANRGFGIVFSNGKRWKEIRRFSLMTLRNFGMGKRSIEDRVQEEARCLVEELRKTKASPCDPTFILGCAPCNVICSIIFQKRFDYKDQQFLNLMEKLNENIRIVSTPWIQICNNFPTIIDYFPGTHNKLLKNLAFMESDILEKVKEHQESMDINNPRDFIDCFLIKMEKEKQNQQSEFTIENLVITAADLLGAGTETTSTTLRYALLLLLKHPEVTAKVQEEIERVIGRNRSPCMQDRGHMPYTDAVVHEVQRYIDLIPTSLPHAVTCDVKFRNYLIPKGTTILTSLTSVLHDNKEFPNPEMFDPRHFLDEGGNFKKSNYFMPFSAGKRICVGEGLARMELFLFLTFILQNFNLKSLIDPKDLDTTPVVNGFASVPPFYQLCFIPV
Procedure, shortened: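 NADPH-dependent conversion of Luciferin-H EGE (10uM, at KM) by 5nM enzyme in 50mM KPO4, 60 min at 37C following 10 min compound preincubation. Stopped with luciferin detection buffer; luminescence read after 20 min.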

[14] = target: Muscarinic acetylcholine receptor M1 (Rattus norvegicus) (UniProt P08482); test: qHTS Assay for Antagonists of Acetylcholine Muscarinic M1 Receptor: Kinetic Measurement of Intracellular Calcium Response (AID 943);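 note: Fluo-4 calcium signal as peak divided by basal fluorescence over 4 min; series mostly up to about 35 µM; nearly all actives have a fitted effect of over 75% in size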
Sequence of Muscarinic acetylcholine receptor M1 (Rattus norvegicus) (P08482 whole entry, looked up): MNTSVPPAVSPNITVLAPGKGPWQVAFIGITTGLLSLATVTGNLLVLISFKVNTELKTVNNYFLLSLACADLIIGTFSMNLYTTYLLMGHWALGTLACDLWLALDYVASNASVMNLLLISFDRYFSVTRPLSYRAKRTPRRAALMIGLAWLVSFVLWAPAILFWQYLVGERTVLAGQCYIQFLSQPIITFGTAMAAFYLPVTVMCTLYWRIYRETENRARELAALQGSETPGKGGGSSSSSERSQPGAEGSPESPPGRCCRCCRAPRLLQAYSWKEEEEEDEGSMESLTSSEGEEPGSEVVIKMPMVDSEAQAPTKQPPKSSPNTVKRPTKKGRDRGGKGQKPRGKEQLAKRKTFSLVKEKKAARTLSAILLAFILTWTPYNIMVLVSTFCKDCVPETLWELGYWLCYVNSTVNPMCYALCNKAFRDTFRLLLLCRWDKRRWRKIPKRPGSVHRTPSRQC
Procedure, shortened: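 Rat M1-CHO cells, 2000/well, overnight → Fluo-4 no-wash dye with probenecid, 1 h 37C → compound 10 min, room temp → basal read 6 s → carbachol EC80 (100 nM) → 4 min kinetic read; peak/basal.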

[15] = target: Pyruvate kinase (Leishmania mexicana) (UniProt Q27686); test: qHTS Validation Assay for Inhibitors of Leishmania Mexicana Pyruvate Kinase (AID 945)
Sequence of Pyruvate kinase (Leishmania mexicana) (Q27686 2-499 E452W): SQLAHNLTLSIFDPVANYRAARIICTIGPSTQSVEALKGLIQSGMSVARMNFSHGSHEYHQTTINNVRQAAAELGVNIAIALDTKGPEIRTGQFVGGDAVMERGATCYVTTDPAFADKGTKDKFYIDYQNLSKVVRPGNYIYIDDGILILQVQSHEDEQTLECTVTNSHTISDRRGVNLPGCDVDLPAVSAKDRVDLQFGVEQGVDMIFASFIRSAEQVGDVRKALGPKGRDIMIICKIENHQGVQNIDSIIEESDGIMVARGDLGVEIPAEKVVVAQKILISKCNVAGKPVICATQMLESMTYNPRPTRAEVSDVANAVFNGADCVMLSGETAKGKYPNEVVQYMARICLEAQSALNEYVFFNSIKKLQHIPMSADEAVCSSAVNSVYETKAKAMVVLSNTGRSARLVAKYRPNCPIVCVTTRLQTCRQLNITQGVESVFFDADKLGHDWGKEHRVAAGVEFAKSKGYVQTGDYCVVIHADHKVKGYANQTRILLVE
Procedure, shortened: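 Mutant LmPYK (E451W), 0.2 nM, plus 0.5 mM PEP and 0.1 mM ADP in 50 mM imidazole pH 7.2 containing 0.01% Tween 20 and 0.05% BSA. Incubated 1 h at room temperature; luminescence via PKLight, normalized to DMSO.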

[16] = qHTS Assay for Identification of Small Molecule Antagonists for Thrombopoietin (TPO) Signaling Pathway (AID 918); details: TPO-dependent cell signaling reporter, antagonist mode; note: potency is the fitted concentration of half-maximal effect; nearly all actives have a fitted effect of over 60% in size
Procedure, shortened: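 Ba/F3 (murine, hTPO-R, GPIIb-luc reporter); overnight IL-3 withdrawal; cpd + TPO 26 pM final (EC50); 24 h 37 C/5% CO2; Steadylite luminescence after 10 min RT.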

[17] = target: Pyruvate kinase PKM (Homo sapiens) (UniProt P14618); test: qHTS Assay for Activators of Human Muscle Pyruvate Kinase (AID 954; active = well fitted curve in the direction sought with a large enough effect, not every such curve was filed as active)
Sequence of Pyruvate kinase PKM (Homo sapiens) (P14618 whole entry, looked up): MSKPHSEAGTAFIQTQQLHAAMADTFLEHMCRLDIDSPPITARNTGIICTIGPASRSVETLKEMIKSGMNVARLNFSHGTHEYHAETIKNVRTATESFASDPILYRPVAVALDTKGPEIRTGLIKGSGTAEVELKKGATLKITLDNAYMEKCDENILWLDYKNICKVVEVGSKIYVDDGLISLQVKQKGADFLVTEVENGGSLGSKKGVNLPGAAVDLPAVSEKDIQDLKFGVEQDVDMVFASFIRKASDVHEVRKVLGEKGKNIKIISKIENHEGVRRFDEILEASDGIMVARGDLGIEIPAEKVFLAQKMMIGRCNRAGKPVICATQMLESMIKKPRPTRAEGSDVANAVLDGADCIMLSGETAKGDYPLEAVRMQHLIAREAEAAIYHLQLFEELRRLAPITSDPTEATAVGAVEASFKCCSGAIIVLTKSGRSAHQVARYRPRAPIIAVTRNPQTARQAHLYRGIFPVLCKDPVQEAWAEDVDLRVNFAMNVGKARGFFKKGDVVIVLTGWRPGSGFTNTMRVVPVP
Procedure, shortened: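 Enzyme was run at intermediate activity so both inhibitors and activators could be detected. ATP formed from ADP and PEP by 0.1 nM human PKM2 during a 1 h room-temperature incubation was quantified by coupled luciferase luminescence.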

Measured: Potency

Cc1c(C(N)=O)cc([N+](=O)[O-])cc1[N+](=O)[O-]
inactive: [1] | [2]

CCn1cc(C(=O)O)c(=O)c2cnc(N3CCCC3)nc21
inactive: [1] | [2]

Cc1ccnc(NS(=O)(=O)c2ccc(N)cc2)n1
inactive: [1] | [2]

O=c1ccc2ccccc2o1
inactive: [1] | [3] | [2] | [4] | [5] | [6] | [7] | [8] | [9] | [10] | [11] | [12]

COc1cc(-c2ccc(=O)[nH]n2)ccc1OC(F)F
inactive: [13] | [14] | [15]

CN(C)CC/C=C1\c2ccccc2Sc2ccc(Cl)cc21
inactive: [1] | [2]

CC(C)(Oc1ccc(Cl)cc1)C(=O)O
inactive: [1] | [2]

Oc1ccc(O)cc1
inactive: [13] | [2] | [14] | [15] | [17]
active: [16] 12.6 µM | [3] 25.1 µM | [7] 12.6 µM | [8] 12.6 µM | [9] 50.1 µM | [10] 39.8 µM | [11] 12.6 µM | [12] 39.8 µM

Oc1c(I)cc(Cl)c2cccnc12
active: [3] 39.8 µM | [7] 31.6 µM | [11] 39.8 µM
inactive: [1] | [2] | [4]

COc1c2occc2c(OC)c2c(=O)cc(C)oc12
inactive: [1] | [2]

COc1ccc(OC)c(C(O)CNC(=O)CN)c1 (configuration not stated)
inactive: [1] | [2]

CC/C(=C(/CC)c1ccc(O)cc1)c1ccc(O)cc1
inactive: [1] | [3] | [2] | [5] | [6] | [8] | [9] | [10] | [12]

NC(=NCCCCCCN=C(N)/N=C(\N)Nc1ccc(Cl)cc1)/N=C(\N)Nc1ccc(Cl)cc1
active: [3] 39.8 µM | [4] 50.1 µM | [5] 39.8 µM | [6] 15.8 µM | [8] 31.6 µM | [9] 50.1 µM | [10] 50.1 µM | [11] 31.6 µM
inactive: [1] | [2]
